# Reference: article PMC5540273 (PLoS ONE, 2017)
# How the values were obtained:
# Details in all cases: concentration: 1 μM, replicates: in singlicate; n = 1
# EPHA4 = system: EPHA4
# EPHA5 = system: EPHA5
# EPHA6 = system: EPHA6
# EPHA7 = system: EPHA7
# EPHA8 = system: EPHA8
# EPHB1 = system: EPHB1
# EPHB2 = system: EPHB2
# EPHB3 = system: EPHB3
# EPHB4 = system: EPHB4
# EPHB6 = system: EPHB6
# ERBB2 = system: ERBB2
# ERBB3 = system: ERBB3
# ERBB4 = system: ERBB4
# ERK1 = system: T1, ERK1
# T1 construct: gene MAPK3
# ERK2 = system: T2, ERK2
# T2 construct: gene MAPK1
# ERK3 = system: T3, ERK3
# T3 construct: gene MAPK6
# ERK4 = system: T4, ERK4
# T4 construct: gene MAPK4
# ERK5 = system: T5, ERK5
# T5 construct: gene MAPK7
# ERK8 = system: T6, ERK8
# T6 construct: gene MAPK15
# ERN1 = system: ERN1
# 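Further: KINOMEscan kinase panel screen.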
SMILES,%Inh (EPHA4) [%],%Inh (EPHA5) [%],%Inh (EPHA6) [%],%Inh (EPHA7) [%],%Inh (EPHA8) [%],%Inh (EPHB1) [%],%Inh (EPHB2) [%],%Inh (EPHB3) [%],%Inh (EPHB4) [%],%Inh (EPHB6) [%],%Inh (ERBB2) [%],%Inh (ERBB3) [%],%Inh (ERBB4) [%],%Inh (ERK1) [%],%Inh (ERK2) [%],%Inh (ERK3) [%],%Inh (ERK4) [%],%Inh (ERK5) [%],%Inh (ERK8) [%],%Inh (ERN1) [%]
O=S(=O)(c1ccc(-c2ccnc3[nH]ccc23)cc1)N1CCCC1 [GSK846226],0,0,0,3,4,3,0,14,4,9,0,0,0,0,0,11,30,0,0,35
CC1=C(C(=O)Nc2cc3cn[nH]c3cc2F)C(c2ccc(C(F)(F)F)cc2)CC(=O)N1 (stereo not shown) [GSK429286],4,0,12,11,23,3,10,21,10,17,9,0,63,8,0,14,10,0,0,2
O=C(Nc1ccccc1)Nc1cccc(Oc2ccc3nccn3n2)c1,0,0,0,0,0,0,3,0,10,9,38,53,0,0,0,0,0,0,0,0
O=c1cc(N2CCOCC2)nc2n(Cc3cccc(Cl)c3Cl)ccn12 [GSK2286295],0,0,0,3,12,13,0,11,14,24,0,0,0,0,6,0,27,0,2,0
COc1ccc2nc(-c3cccc(C)n3)nc(Nc3ccncc3)c2c1 [GSK204919],23,0,18,0,9,6,0,14,15,0,0,0,30,2,3,10,15,0,37,0
Cc1c(Cn2ccn3c(=O)cc(N4CCOCC4)nc23)cccc1C(F)(F)F [GSK2289044],6,0,0,0,0,21,0,5,9,0,0,0,0,0,0,0,0,0,0,3
Cl.Oc1ccc(-c2nc(-c3ccccc3)[nH]c2-c2ccncc2)cc1 [SB-428218],30,0,35,0,4,0,4,25,45,25,57,31,27,0,0,0,16,38,0,0
O=C(Nc1ccc2c(c1)OCO2)NC1CCN(c2ccnc(Nc3ccc(F)cc3)n2)C1 (stereo not shown) [GSK1379724],6,0,8,0,9,0,5,16,11,35,45,0,44,0,0,17,0,0,7,0
Cl.c1ccc(-c2n[nH]cc2-c2ccnc(-c3ccc(CN4CCOCC4)cc3)c2)nc1 [GW776245],16,11,5,15,19,10,30,13,17,0,3,52,2,0,12,0,0,9,0,0
Cc1ccccc1-n1cnc2c(N)ncnc21 [SKF-97510],4,0,0,0,0,1,0,0,0,7,0,0,0,0,0,2,0,0,0,0
Nc1nc(-c2nccs2)c(-c2ccnc3ccccc23)s1 [GW693542],11,0,8,10,17,13,0,10,1,5,36,0,27,6,0,0,18,0,0,0
COC(=O)c1c(-c2ccccc2)c2cc(OC)ccc2c(=O)n1Cc1ccccc1,35,1,43,0,1,0,23,35,27,0,9,11,0,0,17,0,14,13,0,17
COc1ccc(Nc2nccc(-c3cccc(NC(=O)c4cc5cc(F)ccc5[nH]4)c3)n2)cc1 [GSK1229782],6,0,11,10,26,32,14,25,32,25,58,29,34,13,17,17,24,28,0,2
Cc1ccc(-c2cc(-c3c[nH]nc3-c3ccccn3)ccn2)cc1 [GW684088],7,0,8,10,15,9,0,9,20,7,43,36,0,37,0,3,18,0,0,0
